# Test results published in PubChem BioAssay AID1224862 (National Center for Advancing Translational Sciences (NCATS), 2016).
# Records with an inconclusive call do not appear. Entries that show only a call come without a potency. Active and inactive are the calls of the source. Calls follow the shape of the dose curve; as a rule, active = well fitted cell-killing curve with a large enough effect; inconclusive = small, poorly fitted or top-dose-only effect, or effect the other way; inactive = flat fitted curve, though single readings scatter.
# Test: Compound cytotoxicity measured by an ATP content assay as a counter-screen for lead compounds in human astrocytoma cell line (SNB-19)
# Settings: SNB-19 astrocytoma viability, ATP luminescence; series mostly up to 46.1 µM
# Protocol: National Center for Advancing Translational Sciences [NCATS] Johns Hopkins University School of Medicine Florida State University Assay Overview: Many compounds can cause cytotoxicity at high compound concentrations. […] The compound cytotoxicity may also cause side effects or toxicity in human. Thus, the compound cytotoxicity needs to be measured in each cell type and each compound incubation time - same as these in the compound screening assay. The compound cytotoxicity can be measured by cell viability assays such as the ATP content assay. We use an ATP content assay kit for cell viability measurement. It measures ATP content (level) in human astrocytoma cell line (SNB-19) using a luminescence readout that is proportional to viable cell numbers. Decrease in the luminescence signal after the compound treatment indicates reduced cell viability and cell death caused by compound treatment.
# Assay Protocol Summary: The medium for SNB-19 cells is composed of RPMI 1640 (ATCC, Cat.# 30-2001), 10% fetal bovine serum (FBS) (GE healthcare Life Sciences, Cat.# SH30071.03), and 1% Pen/Strep (Gibco, Cat.# 15140-122). The ATP content assay kit (PerkinElmer, Cat.# 6016731) was used to determine cell viability. The reagent was reconstituted and prepared as described by the manufacturer. Cells were seeded in 384- or 1536-well assay plates and cultured at 37 C with 5% CO2 for 16 to 20 hours. The typical cell seeding density in the 1536-well plate assay is 250 cells/well in 3ul medium for SNB-19 cells in tissue culture treated plates. Compounds were added to cells and incubated for a specific time such as 6, 24, or 72 hours before addition of the reagent mixture of the ATP content assay kit at 1:1 ratio. After incubation at room temperature for 10 minutes, the luminescence intensity in assay plates was measured using a ViewLux plate reader (PerkinElmer). […] The percentage inhibitions of the decreased cell viability by small molecules were then calculated that indicate compound cytotoxicity.
row,SMILES,Potency
1,CC(C)[C@H]1C(=O)N[C@H](CO)Cc2c[nH]c3cccc(c23)N1C,inactive
2,CC(O)CN1CCN(CC(=O)[O-])CCN(CC(=O)[O-])CCN(CC(=O)[O-])CC1.[Gd+3] (centres undefined),inactive
3,Cc1ccc([N+](=O)[O-])[c]2c1[O][Hg]2,5.48 µM (active)
4,CN1CC[C@@]2(C)c3cc(OC(=O)Nc4ccccc4)ccc3N(C)[C@@H]12,inactive
5,O=C1C=CC[C@@H]2[C@H]3CCCN4CCC[C@@H](CN12)[C@@H]34,inactive
6,CC[n+]1c(-c2ccccc2)c2cc(N)ccc2c2ccc(N)cc21,inactive
7,S=C(SSC(=S)N1CCCCC1)N1CCCCC1,inactive
8,CC(C)N[C@@H]1CCn2c(=O)[nH]c3cccc(c32)[C@@H]1O,inactive
9,COP(=S)(OC)SCN1C(=O)c2ccccc2C1=O,inactive
10,COc1cccc2c1C(=O)c1c(O)c3c(c(O)c1C2=O)C[C@@](O)(C(=O)CO)CC3OC1CC(N2CCOC(OC)C2)C(O)C(C)O1 (some centres undefined),inactive
11,O=S(=O)(CC1CS1)c1ccc(Oc2ccccc2)cc1 (centres undefined),inactive
12,O=C1CCC[C@@H]2[C@H]3CCCN4CCC[C@@H](CN12)[C@@H]34,inactive
13,Oc1ccc([C@H]2CNCc3c2ccc(O)c3O)cc1O,inactive
14,CC(C)[N+](C)(CCC(C(N)=O)(c1ccccc1)c1ccccc1)C(C)C,inactive
